Assay results published in article PMC7819943, “Rice protein-binding microarrays: a tool to detect cis-acting elements near promoter regions in rice”.
Over roughly 68,000 sequences, “fluorescence intensity (a.u.)” has its median near 9,100; the highest 2% begin near 16,000. What follows is part of a selection rich in the highest values, with near analogues and random picks from the rest.

molecular target: OsWRKY34 (Oryza sativa, UniProt Q0JBA9 1-250); assay: protein-binding microarray (RPBM); PBS, 2% BSA, 51.3 ng/ul salmon testes DNA, 50 uM zinc acetate, 200 nM TF, 25 C, 1 h; high values mean tight binding; conditions: protein: recombinant; tags: N-terminal polyhistidine and DsRed monomer fusion (pET32a); label: CyDye5-dUTP incorporated in the synthesized complementary strand; 3' TTTTT single-stranded linker to array surface; dsDNA, one strand shown
Sequence (Q0JBA9 entry or part of it): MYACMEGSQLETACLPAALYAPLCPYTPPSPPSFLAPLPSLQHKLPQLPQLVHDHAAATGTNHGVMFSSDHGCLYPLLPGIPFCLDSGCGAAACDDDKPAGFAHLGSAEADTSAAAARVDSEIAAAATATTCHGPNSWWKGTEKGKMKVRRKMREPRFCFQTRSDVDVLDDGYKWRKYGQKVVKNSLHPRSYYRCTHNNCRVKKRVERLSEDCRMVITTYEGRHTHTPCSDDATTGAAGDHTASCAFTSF
Procedure, shortened: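 Ni–NTA purification followed expression in E. coli BL21-CodonPlus of transcription factors fused N-terminally to a polyhistidine tag and DsRed. At 200 nM in PBS with 2% BSA, salmon testes DNA and 50 µM zinc acetate, the protein was incubated for 1 h at 25 °C with a custom Agilent array that had been primer-extended with Cy5-dUTP and blocked with 2% BSA. After washing, the array was read on an Axon 4000B scanner. The binding signal is per-feature fluorescence intensity in arbitrary units.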

Sequence | binding signal
GGGTGTTTTCAGACGGAGAGAGGCGGCGGCGGCGGCGGGGCGGAGTCACCTAGTGCAG | 18500 fluorescence intensity (a.u.)
CTTTTGACTGCCACAGTGTGTTAGGTATATGTTTGTTTCACGGAGTCACCTAGTGCAG | 11700 fluorescence intensity (a.u.)
CCTGCCGTTTTCTTTTTCTTTTTCTTTCCTTTTCCTTTTTCGGAGTCACCTAGTGCAG | 17000 fluorescence intensity (a.u.)
ATTAATTTCGCTTGCTAACACGAGTTTAATCTGCCAATTTCGGAGTCACCTAGTGCAG | 10000 fluorescence intensity (a.u.)
TGTCCGCCACGCTCTCGCCATCTGCCTGTACCACTAATCTCGGAGTCACCTAGTGCAG | 22500 fluorescence intensity (a.u.)
TTTAGTATATAAAAGATTATAGGGGAGGTTCATTACTTTCCGGAGTCACCTAGTGCAG | 8410 fluorescence intensity (a.u.)
TGGATACTTGGCGTTGGTGGGCTGGTTCTTATTGGATACGCGGAGTCACCTAGTGCAG | 8120 fluorescence intensity (a.u.)
TTTAAGTTTGTTTGGTTGTGGGTTATAGGCTCTATTTCAACGGAGTCACCTAGTGCAG | 12000 fluorescence intensity (a.u.)
CTCCCTCCGTTTCAAAATGTTTGACACCGTTGACTTTTTACGGAGTCACCTAGTGCAG | 28300 fluorescence intensity (a.u.)
CATAGTCGTCTTCCTCGATCAATCCGCTCCGCTCCGTCTTCGGAGTCACCTAGTGCAG | 8440 fluorescence intensity (a.u.)
TTGCTCACCAGAGCTACTACTACCGGTCTGTCACGCTCACCGGAGTCACCTAGTGCAG | 9180 fluorescence intensity (a.u.)
GCTCCCTGCTGCCATATCCTATCATCTCCTCTCTTCCTCTCGGAGTCACCTAGTGCAG | 8540 fluorescence intensity (a.u.)
TTGGGGTTCGTGGGGTCGAGAGGAAGGTGCGTGATCATACCGGAGTCACCTAGTGCAG | 11500 fluorescence intensity (a.u.)
TTGGTTGCATGTTTTTTCACGTAAAATCTTAATTTTTGCACGGAGTCACCTAGTGCAG | 8150 fluorescence intensity (a.u.)
GCGATCTTCGCGGCTTCACCATCATACCTGCAACTGCAACCGGAGTCACCTAGTGCAG | 8220 fluorescence intensity (a.u.)
TTGTGTTTGGGCGGGAGAATTTTTGGGGATAGATTTGCGCCGGAGTCACCTAGTGCAG | 18500 fluorescence intensity (a.u.)
GACCTGAAGTTCTCGTTGTGTTGGCCTGCGTTTTTATCTGCGGAGTCACCTAGTGCAG | 16800 fluorescence intensity (a.u.)
GGCGCTTTATTCAATTGGTCCGCTCTCGGTCTCCTGCACGCGGAGTCACCTAGTGCAG | 8270 fluorescence intensity (a.u.)
ACAATTCACAAACGAACCTCTGCTGTTAGCCGCCTCTTTCCGGAGTCACCTAGTGCAG | 8190 fluorescence intensity (a.u.)
ATTAGTTTTTTTTTCTATATTTAATACTCCATGCATATGTCGGAGTCACCTAGTGCAG | 9200 fluorescence intensity (a.u.)
GATAGTTGAGGGGTCGAGATTTTTGGTATTGCGGATTGGGCGGAGTCACCTAGTGCAG | 10400 fluorescence intensity (a.u.)
ATCAAGCCGAATAGTGCTGACATCTTCATTCTGGTTTTTTCGGAGTCACCTAGTGCAG | 9510 fluorescence intensity (a.u.)

Sequence | binding signal
CCTATTTTTGATGTTCCGGATTTTTTCTTTGCGGCCAAAACGGAGTCACCTAGTGCAG | 11700 fluorescence intensity (a.u.)
CGTCTCTCCCGATCCGTCCCATCAAAAAGCAACACCAATACGGAGTCACCTAGTGCAG | 8530 fluorescence intensity (a.u.)
CACGCTTCGTCGTCGGATCGGGACGCCTTGCTGCCTCTGCCGGAGTCACCTAGTGCAG | 8170 fluorescence intensity (a.u.)
TCTCTCGTTTTCCACACACACGTTTTTTAAACTGCTAAACCGGAGTCACCTAGTGCAG | 10200 fluorescence intensity (a.u.)
GCGGAATGGGCGGCGGTGGAGGTGGCGGGTTTGGAGGCGGCGGAGTCACCTAGTGCAG | 16700 fluorescence intensity (a.u.)
GGTGGCGGGGCATCTCGCCGCCGACGGCTCGAGGAGGAAACGGAGTCACCTAGTGCAG | 18400 fluorescence intensity (a.u.)
ATTTTATATGATTTCTTACAGACTTTTTTTATCATTTTACCGGAGTCACCTAGTGCAG | 9760 fluorescence intensity (a.u.)
ATCATTTAATTCCTGCGTTTTTCCTGCGATTCAATCAAACCGGAGTCACCTAGTGCAG | 11300 fluorescence intensity (a.u.)
CGATCTCAGCTGTCACTCACTATGTGGTTCATCTAACTGACGGAGTCACCTAGTGCAG | 9510 fluorescence intensity (a.u.)
CGGGCGGCGGGTGCGGACTGCGGAGGAGGCTGGCGGGGCACGGAGTCACCTAGTGCAG | 8630 fluorescence intensity (a.u.)
CTCTCGCTCTTTTATTTTTTTTCCTTGTTTCCTTTCGTGTCGGAGTCACCTAGTGCAG | 12100 fluorescence intensity (a.u.)
GAGCGCGCGCGTTGGGCGGGAGGGGTTTGGTTGGTGAGCGCGGAGTCACCTAGTGCAG | 11800 fluorescence intensity (a.u.)
TCCTCTCCCACCAATCCTTTGATCCATTCATCCCAACTTCCGGAGTCACCTAGTGCAG | 9340 fluorescence intensity (a.u.)
CAATTTCGAGCTTCGTATCAGCATATGCTATTCCCTATTGCGGAGTCACCTAGTGCAG | 10500 fluorescence intensity (a.u.)
TCCGTGTCCAATGTTTGACCATCCGTCTTATTTAAAAAAACGGAGTCACCTAGTGCAG | 8070 fluorescence intensity (a.u.)
CGATCCGCTTGCAGGCGGCGGCGGCGGGAGGGTGGTGGGGCGGAGTCACCTAGTGCAG | 18000 fluorescence intensity (a.u.)
GCGGTGGAGAGTGGTGGGAGGTTGGGGAGAAGGCGGCGGCCGGAGTCACCTAGTGCAG | 14800 fluorescence intensity (a.u.)
TCCTCGCGACCTTAATTTACTCCTCCAATGGCCGCCGCTGCGGAGTCACCTAGTGCAG | 8600 fluorescence intensity (a.u.)
ACCGGCCCAGAACAGTTGGGCAGCCCACGAAGTCACCAACCGGAGTCACCTAGTGCAG | 8540 fluorescence intensity (a.u.)
GTGGTGTAGTGGGAGCGGCCGAGATGGGGCGTCGACGGGGCGGAGTCACCTAGTGCAG | 8770 fluorescence intensity (a.u.)
CCTCCTTTTGACTCAGCAAGTCAATTGTGGTCAACCTGCCCGGAGTCACCTAGTGCAG | 8970 fluorescence intensity (a.u.)
